# FUS yeast rescue: FUS proteinopathy suppression in yeast; S. cerevisiae FUS-expressing, growth rescue, OD600, 24 h; Potency, µM (highest dose often 76.6 µM), actives largely listed as activators; hit rate 0.24% among 390,000; AID 1347120; further: nearly all actives have a fitted effect of over 55% in size
#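 Absorbance at 600 nm, taken 24hr after compound addition, measured rescue of FUS-yeast growth at 30C. Induction used 2% galactose with seeding at OD 0.005. Controls: CP55940 from 92uM final, DMSO only.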
# TDP43 rescue: TDP-43 toxicity inhibition in yeast; hit rate 1.8% among 410,000; Potency, µM (doses to about 46.1 µM), hits mostly activators; TDP-43 expressing yeast growth rescue, BacTiter-Glo, 24 h; AID 652104; further: nearly all actives have a fitted effect of over 50% in size
#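 Luminescence from BacTiter-Glo reports growth of TDP-43-expressing yeast after 24 hr at 30 deg C with compound. Cells were raffinose-pregrown to mid-log, then seeded in galactose medium at OD600=0.02.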
# aSyn yeast inh: inhibitors of alpha-synuclein toxicity in yeast | Yeast expressing alpha-synuclein, growth rescue, BacTiter-Glo, 24 h | Potency, µM (series often up to 46.1 µM), hits mostly activators | hit rate 0.14% among 370,000 | AID 652106; further: nearly all actives have a fitted effect of over 65% in size
#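 Rescue of yeast growth: cells expressing toxic alpha-synuclein, induced in galactose at OD600 0.02, incubated with compound 24 h at 30 C. ATP luminescence quantified growth; inhibitors of toxicity appear as activators.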
# Mito fusion act: mitochondrial division inhibition or fusion activation; hit rate 0.23% among 320,000; Potency, µM (titrated, usually from 46.1 µM), actives largely listed as activators; S. cerevisiae fusion-defective mutant growth rescue, CellTiterGlo 48 h; further: nearly all actives have a fitted effect of over 45% in size
#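 Temperature-sensitive fusion-defective S. cerevisiae (e.g. fzo1-1, mgm1-5) were grown with compound in YPEG medium (3% ethanol, 3% glycerol) for 48 hours at 37C. Growth rescue was measured as viability by CellTiterGlo luminescence after 10 minutes at ambient.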
# Abeta yeast res: A-beta toxicity reversal in yeast; yeast expressing A-beta42, growth rescue, OD600, 48 h; response scale: 0% DMSO, 100% iron-clioquinol control; Potency, µM (highest dose often 46.1 µM), most hits filed as activators; hit rate 0.063% among 410,000; AID 1347071; further: nearly all actives have a fitted effect of over 55% in size
#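 Growth rescue measured by 600 nm absorbance after 48 h yeast culture at 30 C with compound. Values normalized between DMSO and an equimolar ferric chloride plus clioquinol control.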
# Numbers stand for hits; . = inactive; ? = inconclusive; / = no result shown; ! = a repeat was not active; [ ] = dose if it differs, or a comment. Rows were chosen to be rich in hits. Some 2.2% of all compounds tested hit in one or more screens of this group. The call rests on the fitted dose curve; in most records, active means well fitted curve in the direction sought with a large enough effect; inconclusive means small, poorly fitted or top-dose-only effect, or another doubt; inactive means no such curve, though single readings can be large; an effect the other way counts as inactive or inconclusive.
SMILES,FUS yeast rescue,TDP43 rescue,aSyn yeast inh,Mito fusion act,Abeta yeast res
CCN(CC)c1ccc(NS(=O)(=O)c2cc3[nH]c(=O)c(=O)[nH]c3cc2C)c(C)c1,.,.,/,/,.
Nc1c(-c2ccccc2)cnn1-c1cccc(Cl)c1,.,16µM,.,.,.
Cc1c(-c2ccc(Cl)cc2)c(=O)oc2c(CN3CCN(C)CC3)c(O)ccc12,.,.[9.22 µM],/,/,.
O=C(Nc1ccc(F)cc1)c1ccccc1Oc1ccc(C(F)(F)F)cc1[N+](=O)[O-],/,22µM,14µM,?,.
CC(C)CC(=O)NC(=S)NNC(=O)c1ccc([N+](=O)[O-])cc1,.,18µM,?,.,?
Cc1nn(C)c(C(=O)NC(=S)Nc2ccccc2Br)c1Cl,.,.,.,.,.
COc1ccc(-c2ccc(CN3C(C(C)C)C(=O)N(Cc4cn(CCC5OCCO5)nn4)CCS3(=O)=O)cc2)cc1OC (stereo unspecified),?,.,.,/,.
Cc1cc(-c2ccc(C)c(S(=O)(=O)NCCc3ccccc3)c2)on1,.,?,/,/,.
COc1cc(-c2cc(OC)c3c(C)oc(C)c3c(=O)c2)ccc1OC(=O)c1ccccc1C,?,20µM,/,/,.
COc1cc(OC)c(NC(=O)CSC2=Nc3ccccc3N=C(c3ccc(F)cc3)C2)cc1Cl,.,.,/,/,.
COc1ccc(C)cc1NC(=O)c1ccc2c(c1)OCO2,.,12.6µM,.,.,.
C[C@H](c1ccccc1)N1C[C@@H](COCc2ccccc2)Oc2cc(N3CC[C@@H](O)C3)ccc2S1(=O)=O,.,28µM,.,/,.
CCC(C)N=Cc1c(NCc2ccco2)nc2c(C)cccn2c1=O (stereo unspecified),.,18µM,.,.,.
COC(=O)C1(C)CCc2cc(OC)ccc2C1=O (stereo unspecified),.,.,.,.,.
COc1cccc(OCCNc2cc(N3CCOCC3)ccc2[N+](=O)[O-])c1,.,17.8µM,.,.,.
O=C(Nc1ccc(Br)c(C(F)(F)F)c1)c1ccc(C(F)(F)F)cc1,.,.,.,.,.
CC(C)Oc1ccc(C2CC(=O)N(C)C2=O)cc1 (stereo unspecified),.,.,.,.,.
CCC(C)n1c(=O)c2sccc2n2c(CCCC(=O)N3CCN(c4ccccc4)CC3)nnc12 (stereo unspecified),.,.,/,/,.
Clc1ccc(-c2nc3ccc(Cl)cn3c2Cc2ccccc2)cc1,.,20µM,.,/,.
COc1ccc(-c2cc(OC(=O)c3ccccc3C)c3c(C)oc(C)c3c(=O)c2)cc1,.,.,/,/,.
CCn1c2ccccc2c2nnc(SCc3ccccc3)nc21,.,25.1µM,.,15.8µM,.
Cc1cc(C)n(-c2nc(-c3ccccc3)cs2)n1,.,.,.,.,.
CCc1ccc(CNC(=O)c2cc3c(C)nc4ccccc4c3o2)cc1,?,20µM,.,.,.
Cc1cc(C)cc(NC(=O)c2cn3c4c(ccc(Cl)c4c2=O)OC(C)C3)c1 (stereo unspecified),.,.,/,/,.
COC(=O)CCC(=O)Nc1sc(Cc2ccccc2)c(C)c1C(N)=O,.,.[0.397 µM],.,.,.
SMILES,FUS yeast rescue,TDP43 rescue,aSyn yeast inh,Mito fusion act,Abeta yeast res
CC(C)c1ccc2oc(-c3ccc(Cl)c(NC(=O)c4cccs4)c3)nc2c1,.,.,.,/,.
O=C(Nc1ccc(F)c(Cl)c1)c1cc(C2CCCN(C(=O)C3CC3)C2)on1 (stereo unspecified),.,25µM,.,/,.
O=C(CBr)c1ccc(Oc2ccc(C(=O)C[n+]3ccccc3Cl)cc2)cc1,/,/,.,/,/
COc1ccc(C)cc1NC(=O)CCn1nc(C)cc1C,.,.,/,/,.
C(=N\Nc1nc(N2CCCCCC2)nc(N2CCCCCC2)n1)/c1ccccc1,.,22.4µM,.,.,.
CCC1=Nc2cc(C(=O)O)ccc2Sc2ccccc21,.,20µM,.,.,.
Cc1ccc2nc(N(Cc3cccnc3)C(=O)COc3ccccc3)sc2c1,.,.,/,/,.
COc1ccc(CCNc2ncnc3c2nnn3C)cc1,.,?,/,/,.
Nc1nnc(SCC(=O)OCC(=O)c2ccccc2)s1,.,.[0.397 µM],.,32µM,.
Cc1cccc(C(=O)NC(=S)N2CCc3ccccc3C2)c1,.,20µM,.,.,?
Cc1c(C(=O)N2CCC(C)CC2)c(S(=O)(=O)Nc2cccc(C#N)c2)c(C)n1C,.,.,/,/,.
C[C@H]1[C@@H](OC(=O)NCc2ccco2)CC[C@@]23CCCN2C(=O)CCC[C@@H]13,.,/,/,/,/
COC(=O)[C@]12C[C@H](CC(=O)NCc3cccc(C(F)(F)F)c3)C(=O)N(Cc3ccc(Cl)cc3Cl)C1=C[C@H](C(C)(C)C)O[C@@H]2C,12.6µM,/,/,/,/
CCCCN(CCCC)C1=C(C(=O)c2ccccc2)N(CC)S(=O)(=O)c2ccccc21,.,?,?,/,?
Cc1ccc(CSc2ccc3nnc(-c4ccccn4)n3n2)cc1,.,20µM,.,.,.
CCN(Cc1ccccc1)C(=O)c1cc(-c2ccccc2)n[nH]1,.,17.8µM,/,/,.
CCOc1ccccc1N(CC)C(=O)c1cc2c(=O)n(CC)c3ccccc3c2s1,32µM,.,/,/,.
CC1CCc2c(sc(N)c2C(N)=O)C1 (stereo unspecified),32µM,.,.,.,.
Cc1nn(C(=O)c2ccccc2)c(C)c1Sc1ccc(Cl)cc1,?,35µM,/,/,.
COc1ccc(C(=O)NC(=S)NNC(=O)c2ccc(C)cc2)cc1,.,.,.,/,?
Cc1ccc(C)c(NS(=O)(=O)c2ccc(-c3coc(C)n3)cc2)c1,.,13µM,.,.,.
Cc1ccc(S(=O)(=O)c2cn(CC(=O)Nc3ccc4c(c3)OCO4)c3ccc(F)cc3c2=O)cc1,.,.,/,/,.
Cc1cccc(C(=O)OC(C)C(=O)N2CCc3ccccc3C2)c1C (stereo unspecified),/,18µM,.,.,.
O=C(N/N=C/C(Br)=C/c1ccccc1)C1CC1,.,22.4µM,.,.,.
CCN(Cc1ccccc1)C(=O)c1ccc(C(=O)N(CC)Cc2ccccc2)cc1,.,.,.,.,.
Cc1ccc(C)n1C(CC(=O)O)c1ccc(C#N)cc1 (stereo unspecified),32µM,.,.,.,.
Cc1ccc(Cl)cc1NC(=O)c1ccc(NC(=O)N2CCSc3ncccc32)cc1,.,.,/,/,.
Cc1nc([N+](=O)[O-])cn1CC(O)c1ccc2c(c1)OCCO2 (stereo unspecified),/,/,.,/,/
O=C(CCCN1CCC(O)(c2ccc(Cl)cc2)CC1)c1ccc(F)cc1,.,?,.,12µM!,.

# High-throughput results (PubChem)
